From PubChem BioAssay (NCI) come the findings set out here.

The structures appear in SMILES notation. This is part of a sample that, as a whole, favours compounds with a hit. Of some 83,000 tested, about 20% had one in any assay.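 Step 1: grow cells in 96-well plates. Step 2: add test compound at a single concentration. Step 3: incubate 48 h. Step 4: record percent growth.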 Values without a mark were called inactive. Calls of active or inactive are those of the source. Rule for the calls: active = growth percent below 10; inactive = the rest.

Some test systems named below: T-47D breast; BT-549 breast; MDA-MB-435 melanoma; SW-620 colon; MCF7 breast; HCT-116 colon; HCC-2998 colon; KM12 colon.
Holding throughout (assay): NCI-60 one-dose screen, 48 h (100 = growth as untreated, 0 = no growth, -100 = all killed)
Common to all, as to conditions: 10 µM unless noted

Turning to `C#Cc1cccc(Nc2ncnc3ccc(-c4cnc(Cl)c(NS(C)(=O)=O)c4)cc23)c1`, the growth with T-47D breast is -46.8% (active); with BT-549 breast, -35.4% (active); in the assay with MDA-MB-435 melanoma, -55.2% (active); in the assay with SW-620 colon, 2.56% (active); in the assay with MCF7 breast it was -0.512% (active); in the assay with HCT-116 colon, -55% (active). Besides, the growth is -62.5% (active) with HCC-2998 colon and -54.3% (active) in the assay with KM12 colon.

For the compound `CO[C@H]1/C=C/O[C@@]2(C)Oc3c(C)c(O)c4c(O)c(c5c(nc6cc(C)ccn65)c4c3C2=O)NC(=O)/C(C)=C\C=C\[C@H](C)[C@H](O)[C@@H](C)C(O)[C@@H](C)[C@H](OC(C)=O)[C@@H]1C` (stereo not given in full), the growth is -5.36% (active) with T-47D breast; 97.4% with BT-549 breast; 104% with MDA-MB-435 melanoma; 114% with SW-620 colon; 103% with MCF7 breast; 94.9% with HCT-116 colon. The growth in the assay on HCC-2998 colon is 106%; in the assay with KM12 colon, 108%.

In the case of `CN(C)c1ccc(/C=N/NC(=O)CSc2nc3sc4c(c3c(=O)n2-c2ccccc2)CCCCC4)cc1`, the growth was 61.5% in the assay with T-47D breast; 71.2% in the assay with BT-549 breast; 33.2% in the assay with MDA-MB-435 melanoma; 27.2% in the assay with SW-620 colon; 35% in the assay with MCF7 breast; 7.89% (active) with HCT-116 colon. For the same compound, the growth in the assay on HCC-2998 colon was 39.4%; in the assay with KM12 colon, 38.5%.

Regarding `COC1=C(OC)C(=O)C(CCCCCCCCCCO)=C(C)C1=O`, the growth in the assay with T-47D breast was 19.3%; with BT-549 breast, 87.4%; in the assay on MDA-MB-435 melanoma, -51% (active); with SW-620 colon, 103%; in the assay on MCF7 breast it was 30.2%; in the assay on HCT-116 colon, 52.9%. The results for the growth with HCC-2998 colon and in the assay with KM12 colon were 115% and 67.5%, respectively.

As to `COC(=O)c1nc(-c2ccccc2)oc1S(=O)(=O)N1CCN(c2ccc(OC)cc2)CC1`, the growth in the assay with T-47D breast is 59%; in the assay with BT-549 breast, 76.6%; in the assay on MDA-MB-435 melanoma it was 77.2%; in the assay on SW-620 colon, 41.4%; in the assay on MCF7 breast, 45.4%; with HCT-116 colon it was 60.9%. The growth in the assay with HCC-2998 colon is 104%; in the assay on KM12 colon, 86.2%.

As to `COc1ccccc1/C=C/C1=C(C)CCC(c2ccccc2OC)C1C` (stereo not given), the growth in the assay with T-47D breast is 61.9%; with BT-549 breast it was -16.3% (active); with MDA-MB-435 melanoma, -3.28% (active); with SW-620 colon, 18.2%; in the assay with MCF7 breast, 7.88% (active); in the assay with HCT-116 colon, 2.8% (active). Besides, the growth in the assay with HCC-2998 colon is -12.5% (active); in the assay on KM12 colon it was 6.67% (active).

With `CS(=O)(=O)c1cccc(Nc2ncc3cc(-c4ccccc4Cl)ccc3n2)c1`, the growth with T-47D breast was 11.1%; in the assay on BT-549 breast it was 10.3%; with MDA-MB-435 melanoma, -28.3% (active); with SW-620 colon it was 15.7%; in the assay on MCF7 breast, 21.4%; in the assay with HCT-116 colon, -5.46% (active). For the same compound, the results for the growth in the assay with HCC-2998 colon and with KM12 colon were 33.3% and 21.5%, respectively.

For the compound `COC12C=C/C(=C(/C(=O)OCc3ccccn3)C(=O)CCCCCCCCC3(OC)C=C/C(=C(/C(=O)OCc4ccccn4)C(=O)CCCCCCCC1)O3)O2`, the growth in the assay with T-47D breast was 18.5%; in the assay on BT-549 breast it was -26.9% (active); in the assay with MDA-MB-435 melanoma, -23.6% (active); with SW-620 colon, 8.34% (active); in the assay with MCF7 breast, -0.915% (active); in the assay with HCT-116 colon, -59.7% (active). The growth in the assay on HCC-2998 colon is -82.6% (active); with KM12 colon, -76.2% (active).

Consider `COc1ccc(-c2cc(-c3ccc(Cl)cc3)c(C#N)c(=O)n2CCCCC(=O)NO)cc1`, for which the growth is 83.2% in the assay with T-47D breast; 59.8% in the assay on BT-549 breast; 91.1% with MDA-MB-435 melanoma; 80% in the assay on SW-620 colon; 76.7% in the assay with MCF7 breast; 62.7% in the assay with HCT-116 colon. The growth was 84.3% in the assay on HCC-2998 colon and 86.9% in the assay on KM12 colon.

For the compound `CN1CCN(Cc2ccc(NC(=O)c3cncc(C#Cc4c(N)ncc5ccccc45)c3)cc2C(F)(F)F)CC1`, the growth is -64.5% (active) in the assay with T-47D breast; 14.6% in the assay with BT-549 breast; -90.3% (active) in the assay on MDA-MB-435 melanoma; -71.3% (active) with SW-620 colon; -70.8% (active) in the assay on MCF7 breast; -96.5% (active) with HCT-116 colon. The growth with HCC-2998 colon is -60.7% (active); with KM12 colon it was -65.2% (active).

For the compound `Cc1ccc(C23CCC(=O)N2CCc2cncn23)cc1` (stereo not given), the growth in the assay with T-47D breast was 91.2%; in the assay on BT-549 breast, 100%; in the assay on MDA-MB-435 melanoma, 101%; with SW-620 colon, 97.7%; in the assay with MCF7 breast it was 97.9%; with HCT-116 colon it was 104%. Besides, the growth in the assay on HCC-2998 colon is 107%; in the assay on KM12 colon it was 101%.

As to `C#C[C@]1(O)CC[C@H]2[C@@H]3CC=C4c5sc(-c6ccccc6)nc5CC[C@]4(C)[C@H]3CC[C@@]21C`, the growth is 92.7% with T-47D breast; 86.2% with BT-549 breast; 93.6% with MDA-MB-435 melanoma; 89.9% with SW-620 colon; 51.2% in the assay on MCF7 breast; 78.2% with HCT-116 colon. The growth with HCC-2998 colon is 97.4%; with KM12 colon it was 78.9%.

Take `CCOC(=O)c1c(C)c2c(n1Cc1ccccc1)CSc1cc(C#N)c(=O)[nH]c1-2`: the growth in the assay with T-47D breast was 69.2% [100 µM]; in the assay on BT-549 breast it was 46% [100 µM]; in the assay with MDA-MB-435 melanoma it was 98.2% [100 µM]; in the assay with SW-620 colon, 91.7% [100 µM]; in the assay with MCF7 breast it was 101% [100 µM]; in the assay with HCT-116 colon, 59.9% [100 µM]. The results for the growth in the assay with HCC-2998 colon and in the assay on KM12 colon were 99.7% [100 µM] and 67.6% [100 µM], respectively.

On to `CC(C)=CC(=O)C1C(=O)c2ccccc2C1=O`, for which the growth with T-47D breast was 97.3%; with BT-549 breast, 108%; with MDA-MB-435 melanoma it was 98.9%; in the assay with SW-620 colon, 102%; in the assay on MCF7 breast it was 93.4%; in the assay with HCT-116 colon, 103%. Besides, the growth in the assay on HCC-2998 colon was 111%; in the assay with KM12 colon it was 103%.

On to `Cn1nc(-c2ccc(Cl)cc2)nc2c(=O)n(C)c(=O)nc1-2`, for which the growth is -43.2% (active) with T-47D breast; -46.5% (active) in the assay on BT-549 breast; -45.8% (active) in the assay with MDA-MB-435 melanoma; -33.2% (active) in the assay with SW-620 colon; -62.5% (active) in the assay on MCF7 breast; -37.7% (active) in the assay with HCT-116 colon. The results for the growth with HCC-2998 colon and with KM12 colon were -70.2% (active) and -15.3% (active), respectively.
